The source of these data is ChEMBL document CHEMBL3988442, “University of Dundee, Small-Polar-MMV Screening Library” (2021).

The structures appear in SMILES notation. For some of these results: Potency and affinity values are given separately.

Common to all, as to parameters: scale not given: direction of the effect not stated beside the values
The target of test [1] is Protein translocase subunit SecA (Escherichia coli (strain K12)) (UniProt P10408). Description: Assay to Identify E. coli SecA ATPase Inhibitors. In kind it is functional. Particulars: 30 µM.
Sequence of Protein translocase subunit SecA (Escherichia coli (strain K12)) (P10408 whole entry): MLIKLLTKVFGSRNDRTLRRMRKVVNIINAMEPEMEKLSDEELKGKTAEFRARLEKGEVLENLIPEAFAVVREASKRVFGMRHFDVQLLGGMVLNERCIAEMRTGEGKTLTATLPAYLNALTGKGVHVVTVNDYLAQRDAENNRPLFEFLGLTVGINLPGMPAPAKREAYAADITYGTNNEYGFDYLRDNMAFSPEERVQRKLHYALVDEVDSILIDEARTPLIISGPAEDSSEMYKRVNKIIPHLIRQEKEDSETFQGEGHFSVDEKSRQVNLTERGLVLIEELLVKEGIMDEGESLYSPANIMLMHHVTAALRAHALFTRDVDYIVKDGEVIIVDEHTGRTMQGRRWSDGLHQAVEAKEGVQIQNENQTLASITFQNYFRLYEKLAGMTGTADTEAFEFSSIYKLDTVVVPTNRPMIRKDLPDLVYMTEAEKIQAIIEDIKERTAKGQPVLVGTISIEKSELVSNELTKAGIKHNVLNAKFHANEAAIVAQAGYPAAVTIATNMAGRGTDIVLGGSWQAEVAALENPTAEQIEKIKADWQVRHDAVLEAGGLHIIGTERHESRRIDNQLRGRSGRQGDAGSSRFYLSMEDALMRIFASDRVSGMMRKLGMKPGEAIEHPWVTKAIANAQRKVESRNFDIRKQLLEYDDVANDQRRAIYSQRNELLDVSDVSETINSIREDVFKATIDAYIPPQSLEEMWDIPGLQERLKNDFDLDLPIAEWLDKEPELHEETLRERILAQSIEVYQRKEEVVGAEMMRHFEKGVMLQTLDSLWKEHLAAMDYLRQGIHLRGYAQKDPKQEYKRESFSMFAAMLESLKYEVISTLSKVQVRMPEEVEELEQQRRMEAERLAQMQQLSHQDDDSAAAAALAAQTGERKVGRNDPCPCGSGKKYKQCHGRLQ
The target of test [2] is T1, Ubiquitin-activating enzyme e1, putative (Leishmania donovani (strain BPK282A1)) (UniProt E9BSI1).
T1 sequence (whole entry): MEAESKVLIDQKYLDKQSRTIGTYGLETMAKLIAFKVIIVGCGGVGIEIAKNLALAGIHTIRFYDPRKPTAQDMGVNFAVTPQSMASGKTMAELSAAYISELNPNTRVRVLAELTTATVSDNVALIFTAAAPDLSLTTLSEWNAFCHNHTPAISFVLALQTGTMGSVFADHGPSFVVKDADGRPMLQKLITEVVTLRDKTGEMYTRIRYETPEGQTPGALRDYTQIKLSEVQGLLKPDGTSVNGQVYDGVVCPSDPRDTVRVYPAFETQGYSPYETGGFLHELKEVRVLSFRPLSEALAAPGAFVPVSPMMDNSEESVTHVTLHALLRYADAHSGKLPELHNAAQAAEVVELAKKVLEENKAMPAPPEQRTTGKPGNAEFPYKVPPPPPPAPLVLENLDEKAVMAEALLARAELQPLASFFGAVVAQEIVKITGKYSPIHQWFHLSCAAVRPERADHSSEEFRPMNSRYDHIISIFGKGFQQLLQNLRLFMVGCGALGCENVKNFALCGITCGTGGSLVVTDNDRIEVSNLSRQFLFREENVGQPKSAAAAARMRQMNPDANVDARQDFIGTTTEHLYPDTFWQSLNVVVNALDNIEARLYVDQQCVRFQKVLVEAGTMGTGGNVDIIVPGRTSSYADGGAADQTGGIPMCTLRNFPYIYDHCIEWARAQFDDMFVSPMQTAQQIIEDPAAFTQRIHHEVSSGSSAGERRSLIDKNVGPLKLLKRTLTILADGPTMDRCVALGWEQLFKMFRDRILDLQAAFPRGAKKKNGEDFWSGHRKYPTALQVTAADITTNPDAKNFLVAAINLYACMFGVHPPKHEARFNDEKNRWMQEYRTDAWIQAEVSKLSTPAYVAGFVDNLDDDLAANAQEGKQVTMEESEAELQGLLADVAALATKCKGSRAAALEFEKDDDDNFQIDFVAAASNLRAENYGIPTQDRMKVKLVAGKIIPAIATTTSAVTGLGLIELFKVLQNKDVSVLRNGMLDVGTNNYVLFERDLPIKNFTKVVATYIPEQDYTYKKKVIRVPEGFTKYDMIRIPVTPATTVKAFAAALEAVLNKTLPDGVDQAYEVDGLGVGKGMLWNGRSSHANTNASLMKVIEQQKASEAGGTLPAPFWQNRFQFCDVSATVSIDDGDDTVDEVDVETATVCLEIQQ
Nature of the test: Leishmania donovani Ubiquitin Activating Enzyme (LdE1). It counts as functional. To be noted: 30 µM.

The target in test [3] is AMP-activated protein kinase, AMPK (Homo sapiens) (UniProt P54646+O43741+P54619+Q9UGJ0+Q9Y478+Q13131+Q9UGI9). Description: AMP-dependent Kinase enzyme assay. An in vitro enzyme assay that detects ADP turnover that is directly proportional to AMPK activity. This uses naive AMPK that is activated during the assay with MK-8722. It counts as functional. Particulars: 30 µM.
The target of test [4] is Sialic acid-binding Ig-like lectin 9 (Homo sapiens) (UniProt Q9Y336). Nature of the test: Hs-Siglec9 ALPHAscreen SOP 20170721. Particulars: 10 µM.
Sequence of Sialic acid-binding Ig-like lectin 9 (Homo sapiens) (Q9Y336 whole entry): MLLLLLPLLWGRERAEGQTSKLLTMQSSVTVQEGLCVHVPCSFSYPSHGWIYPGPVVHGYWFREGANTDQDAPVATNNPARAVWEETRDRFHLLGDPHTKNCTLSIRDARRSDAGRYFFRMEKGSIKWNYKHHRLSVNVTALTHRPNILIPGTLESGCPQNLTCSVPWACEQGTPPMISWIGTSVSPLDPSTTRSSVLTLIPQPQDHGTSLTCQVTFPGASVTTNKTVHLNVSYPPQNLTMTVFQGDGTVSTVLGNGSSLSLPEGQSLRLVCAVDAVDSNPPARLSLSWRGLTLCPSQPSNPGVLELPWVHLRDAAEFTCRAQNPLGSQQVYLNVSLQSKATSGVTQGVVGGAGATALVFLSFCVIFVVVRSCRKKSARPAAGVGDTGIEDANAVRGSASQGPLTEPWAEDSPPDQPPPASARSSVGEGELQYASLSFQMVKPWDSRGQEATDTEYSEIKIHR
In a further test the test system is Trypanosoma cruzi. Nature of the test: Trypanosoma cruzi phosphomannomutase and mannose-1-phosphate guanylyltransferase assay. In kind it is functional. Particulars: 10 µM.
The target of test [5] is T2, Arginase-2, mitochondrial (Homo sapiens) (UniProt P78540).
T2 sequence (whole entry): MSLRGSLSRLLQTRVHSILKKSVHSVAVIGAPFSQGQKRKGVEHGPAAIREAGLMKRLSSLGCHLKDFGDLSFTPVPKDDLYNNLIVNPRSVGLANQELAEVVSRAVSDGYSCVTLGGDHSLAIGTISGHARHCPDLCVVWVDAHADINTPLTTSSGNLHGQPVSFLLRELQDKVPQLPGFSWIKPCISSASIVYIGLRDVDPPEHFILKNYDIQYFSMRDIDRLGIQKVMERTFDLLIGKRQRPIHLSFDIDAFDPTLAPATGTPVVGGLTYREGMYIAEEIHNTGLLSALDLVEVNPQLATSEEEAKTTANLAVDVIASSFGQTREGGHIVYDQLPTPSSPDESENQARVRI
Description: in vitro enzyme assay to detect the production of urea directly proportional to the activity of Arginase II. Note: in the data most compounds retested in dose-response had high values. In kind it is functional. To be noted: 33.3 µM.

Test [6] addresses T3, Proteasome subunit beta (Trypanosoma cruzi) (UniProt O96673).
T3 sequence (whole entry): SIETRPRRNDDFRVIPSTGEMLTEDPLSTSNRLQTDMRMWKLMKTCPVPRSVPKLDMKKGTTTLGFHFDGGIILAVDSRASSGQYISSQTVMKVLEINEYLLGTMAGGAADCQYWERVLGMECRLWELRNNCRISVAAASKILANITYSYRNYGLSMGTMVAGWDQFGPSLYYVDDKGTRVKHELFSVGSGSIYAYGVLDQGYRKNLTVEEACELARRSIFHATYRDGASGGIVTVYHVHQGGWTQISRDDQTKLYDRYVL
Nature of the test: Trypanosoma cruzi proteasome chymotrypsin-like activity (TcProtChymo) assay. Note: in the data most compounds retested in dose-response had high values. Particulars: 9.37 µM. It counts as functional.

For a further test, the species on record is Homo sapiens. Nature of the test: To identify inhibition of the IFN signalling (Jak-Stat) pathway via expression of an eGFP reporter gene under the control of an IFN-stimulated response element (ISRE) containing MxA promoter. It counts as functional. To be noted: 30 µM.
The target of test [7] is T4, Tyrosyl-tRNA synthetase, putative (Trypanosoma cruzi (strain CL Brener)) (UniProt Q4DSP6).
T4 sequence (whole entry): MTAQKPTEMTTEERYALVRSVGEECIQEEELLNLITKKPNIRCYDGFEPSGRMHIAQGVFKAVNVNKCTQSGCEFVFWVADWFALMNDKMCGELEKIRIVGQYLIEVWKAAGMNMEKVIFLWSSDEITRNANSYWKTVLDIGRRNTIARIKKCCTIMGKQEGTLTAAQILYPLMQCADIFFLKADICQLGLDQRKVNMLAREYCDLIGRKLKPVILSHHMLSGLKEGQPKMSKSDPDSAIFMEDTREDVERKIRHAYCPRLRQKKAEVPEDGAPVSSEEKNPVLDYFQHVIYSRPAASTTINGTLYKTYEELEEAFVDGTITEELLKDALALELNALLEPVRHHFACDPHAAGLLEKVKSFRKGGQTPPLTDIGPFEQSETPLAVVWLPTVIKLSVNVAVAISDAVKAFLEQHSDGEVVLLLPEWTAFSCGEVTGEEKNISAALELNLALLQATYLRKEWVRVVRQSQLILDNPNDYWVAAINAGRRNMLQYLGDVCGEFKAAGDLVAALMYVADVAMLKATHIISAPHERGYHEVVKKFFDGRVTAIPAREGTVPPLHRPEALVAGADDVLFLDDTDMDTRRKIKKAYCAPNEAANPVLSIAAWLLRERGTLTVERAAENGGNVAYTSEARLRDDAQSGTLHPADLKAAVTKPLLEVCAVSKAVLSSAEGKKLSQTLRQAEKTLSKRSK
Description: Trypanosoma cruzi tyrosyl tRNA synthetase (TcYRS) _High Tyrosine SOP. Note: in the data most compounds retested in dose-response had high values. It counts as functional. To be noted: 30 µM.

The target of test [8] is T4, Tyrosyl-tRNA synthetase, putative (Trypanosoma cruzi (strain CL Brener)). Description: Trypanosoma cruzi tyrosyl tRNA synthetase (TcYRS) SOP. In kind it is functional. Particulars: 30 µM.
In test [9] the target is Chromo domain-containing protein 1 (Saccharomyces cerevisiae (strain ATCC 204508 / S288c) (Baker's yeast)) (UniProt P32657). Nature of the test: ScCHD-1 Enzyme Inhibition Assay. Note: in the data most compounds retested in dose-response had high values. It counts as functional. Particulars: 30 µM.
Sequence of Chromo domain-containing protein 1 (Saccharomyces cerevisiae (strain ATCC 204508 / S288c) (Baker's yeast)) (P32657 whole entry, the tested form may be a part): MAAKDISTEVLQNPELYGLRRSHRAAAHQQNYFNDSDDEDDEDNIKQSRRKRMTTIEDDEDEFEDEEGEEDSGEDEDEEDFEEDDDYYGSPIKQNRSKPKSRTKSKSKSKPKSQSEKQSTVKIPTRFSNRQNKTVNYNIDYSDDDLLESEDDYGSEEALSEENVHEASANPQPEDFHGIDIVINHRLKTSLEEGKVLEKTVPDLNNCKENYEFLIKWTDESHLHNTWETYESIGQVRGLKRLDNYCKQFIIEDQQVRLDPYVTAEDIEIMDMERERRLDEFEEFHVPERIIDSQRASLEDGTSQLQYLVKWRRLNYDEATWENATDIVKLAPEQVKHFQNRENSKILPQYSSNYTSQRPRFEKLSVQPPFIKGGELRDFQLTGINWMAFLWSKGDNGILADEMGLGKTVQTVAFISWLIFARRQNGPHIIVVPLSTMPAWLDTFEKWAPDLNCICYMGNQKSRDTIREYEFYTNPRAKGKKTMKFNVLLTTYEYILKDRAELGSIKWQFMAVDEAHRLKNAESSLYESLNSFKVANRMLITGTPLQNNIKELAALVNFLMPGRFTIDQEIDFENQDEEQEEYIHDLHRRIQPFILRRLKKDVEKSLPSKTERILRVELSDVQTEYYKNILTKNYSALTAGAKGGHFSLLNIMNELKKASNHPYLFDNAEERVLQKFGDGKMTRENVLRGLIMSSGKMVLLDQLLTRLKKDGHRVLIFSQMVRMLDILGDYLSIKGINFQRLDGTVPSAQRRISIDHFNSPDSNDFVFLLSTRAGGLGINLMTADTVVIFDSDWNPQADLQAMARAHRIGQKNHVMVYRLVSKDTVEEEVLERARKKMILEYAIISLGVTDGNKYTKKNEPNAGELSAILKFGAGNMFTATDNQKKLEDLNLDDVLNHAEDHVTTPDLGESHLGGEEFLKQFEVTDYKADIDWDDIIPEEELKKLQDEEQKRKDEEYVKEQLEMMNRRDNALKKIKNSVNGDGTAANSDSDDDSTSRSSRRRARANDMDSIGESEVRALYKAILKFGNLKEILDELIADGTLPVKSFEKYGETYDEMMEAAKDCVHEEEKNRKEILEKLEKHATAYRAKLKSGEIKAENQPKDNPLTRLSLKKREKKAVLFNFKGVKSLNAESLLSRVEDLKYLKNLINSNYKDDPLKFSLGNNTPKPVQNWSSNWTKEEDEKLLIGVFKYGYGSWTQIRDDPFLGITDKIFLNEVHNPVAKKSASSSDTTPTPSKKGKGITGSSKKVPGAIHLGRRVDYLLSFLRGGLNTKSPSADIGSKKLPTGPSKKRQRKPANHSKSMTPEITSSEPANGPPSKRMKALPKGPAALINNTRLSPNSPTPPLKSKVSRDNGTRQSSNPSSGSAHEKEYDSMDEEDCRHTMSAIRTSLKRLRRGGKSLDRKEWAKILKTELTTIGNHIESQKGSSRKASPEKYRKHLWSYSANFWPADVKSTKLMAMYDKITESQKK

For `NC(=O)C(CNC(=O)COCC(F)(F)F)Cc1ccc(F)cc1` (stereo not drawn), the Percent Effect in [1] is -3.66%; in test [2] it was 5.26%; in [3], 9.48%; in test [4], -1.54%; with Trypanosoma cruzi, 0.292%; in test [5], -5.92%. For the same compound, the Percent Effect in test [6] was 13.1%; in the test filed under Homo sapiens it was -19.6%; in test [7] it was 2.13%; in test [8], 15.6%; in [9], -4.87%.
As for `CCNC(=O)c1nc2c(s1)CCCN2S(C)(=O)=O`, the Percent Effect is -5.43% in [1]; 24% in [2]; -3.85% in test [3]; -4.95% in test [4]; 0.772% in the test with Trypanosoma cruzi; -56.8% in test [5]. Also, the Percent Effect in [6] was 5.81%; in the test listed under Homo sapiens, 22.1%; in [7] it was -6.25%; in test [8], 15%; in test [9], -18.4%.
On to `Cc1nccc(CN2CCC(c3nnsc3S(C)(=O)=O)CC2)n1`, for which the Percent Effect in test [1] was -3.04%; in test [2], 6.76%; in test [3], 5.68%; in [4] it was 4.24%; in the test on Trypanosoma cruzi, -3.75%; in test [5], -1.16%. Further, the Percent Effect was 8.89% in test [6]; 16.8% in the test listed under Homo sapiens; 3.23% in [7]; 11.7% in test [8]; -12% in [9].
Consider `COc1ccc(CN(Cc2cccnc2)CC2CCCO2)c(OC)c1` (stereo not drawn), for which the Percent Effect was -1.69% in test [1]; -2.67% in test [2]; 11.4% in [3]; 2.14% in test [4]; 6.69% in the test on Trypanosoma cruzi; -1.63% in test [5]. Further, the Percent Effect in [6] is 7.67%; in the test filed under Homo sapiens it was 3.47%; in [7] it was 2.13%; in test [8], 6.41%; in test [9] it was -2.64%.
`O=C(c1cccc(CNS(=O)(=O)c2ccccc2F)c1)N1CCCC1`: the Percent Effect in [1] is -3.56%; in [2] it was 15.6%; in [3], 1.76%; in test [4], 3.25%; with Trypanosoma cruzi, 2.25%; in [5] it was 0.21%. Besides, the Percent Effect in test [6] was 5.25%; in the test listed under Homo sapiens, 24.1%; in [7] it was 5.71%; in test [8] it was 18.8%; in test [9], -5.99%.
Regarding `COCCC(=O)N1CCC2(CN(Cc3ccc(OC)c(F)c3)C2)C1`, the Percent Effect in [1] was 1.99%; in test [2], 13.7%; in [3] it was -3.76%; in test [4] it was 8.62%; in the test on Trypanosoma cruzi, 5.16%; in [5], 0.399%. For the same compound, the Percent Effect in test [6] was 6.42%; in the test filed under Homo sapiens, -17.9%; in test [7] it was 6.25%; in test [8] it was 18.5%; in test [9], -0.472%.
Take `Cc1ccc(C(=O)N2CCN(Cc3nc(C(C)C)no3)CC2)c(=O)[nH]1`: the Percent Effect in test [1] is -7.78%; in test [2], 2.7%; in test [3], -5.78%; in test [4] it was 5.72%; in the test with Trypanosoma cruzi it was -4.36%; in test [5] it was -2.77%. Also, the Percent Effect in test [6] is -4.49%; in the test filed under Homo sapiens it was 13.8%; in test [7] it was 1.98%; in test [8] it was 1.22%; in test [9], 7.95%.
Take `CN(C)c1ccc(CCNC(=O)C2CCC(=O)N(C3CCCC3)C2)cc1` (stereo not drawn): the Percent Effect in [1] was -4.96%; in test [2], 8%; in test [3], 1.17%; in test [4], 1.11%; in the test with Trypanosoma cruzi it was -2.04%; in [5], 1.56%. Also, the Percent Effect in test [6] was 13.1%; in the test listed under Homo sapiens, 1.03%; in test [7] it was 2.73%; in test [8] it was 11.1%; in test [9], -5.65%.
